# Experimental data from ChEMBL document CHEMBL3988442, “University of Dundee, Small-Polar-MMV Screening Library” (2021).
# Among all 48,000 compounds or so, about 13,000 (27%) showed an effect of 50% or more. The list shows a part of the results.
# System: Wolbachia pipientis
# Assay: Anti-Wolbachia Cell-Based Screen
# Assay type: functional
# Design: scale not given: in the data most compounds retested in dose-response had high values
# Details: 5 µM
row,SMILES,Percent Effect
1,CNC(=O)C1(c2cnccn2)CCCN1C(=O)c1ccccc1OC (stereo not drawn),2.763%
2,Cc1ccc(S(=O)(=O)N(C)CC(N)=O)c(Cl)c1,2.18%
3,COc1ccccc1CC(=O)NCc1c(C)nc2cc(=O)[nH]n2c1C,-0.07038%
4,CN1CCCC(CCC(=O)N2CCc3onc(C(=O)N(C)C)c3C2)C1 (stereo not drawn),14.32%
5,Cc1ccccc1NC(=O)N1CC[C@@H]2CN(CC(C)C)S(=O)(=O)[C@@H]2CC1,-60.79%
6,O=C(c1ccc(Cl)cc1)N1CCc2nc(C(=O)N3CCCC3)sc2CC1,0.273%
7,c1cnc(OCc2nnc3n2CCN(Cc2ccco2)C3)nc1,-5.792%
8,Cc1noc(C2CCN(c3oc(C)nc3C#N)CC2)n1,-7.205%
9,c1ccc(-n2ncc(CNC3CCc4ncnn4C3)n2)cc1 (stereo not drawn),-11.2%
10,CCc1cc(NC2CCS(=O)(=O)CC2)nc(N2CCCCC2)n1,-3.09%
11,CC(C)c1noc(CNc2ccccc2CC(=O)N(C)C)n1,6.812%
12,CN(C)c1nc(N)nc(CN2CCCC(c3ccccc3)CC2)n1 (stereo not drawn),-22.19%
13,Cn1nc(CNC(=O)C2COc3ccccc3O2)cc1C1CC1 (stereo not drawn),-7.331%
14,O=C(c1coc(COc2cccc(F)c2)n1)N1CC[C@H](O)[C@@H](O)C1,-11.67%
15,COc1ccc(OCc2cc(C(=O)N3C[C@@H](C)O[C@@H](C)C3)n[nH]2)c(Cl)c1,-0.1203%
16,CC(=O)N1CC2(CCN(Cc3ccc(Cl)cc3)CC2)Cc2ccccc21,118.6%
17,CC(C)c1ccc(S(=O)(=O)NC2CCN(CC(F)(F)F)C2)cc1 (stereo not drawn),12.82%
18,Cl.O=C(Nc1cc(C(F)(F)F)c[nH]c1=O)C1CCCCN1 (stereo not drawn),99.37%
19,COc1ccccc1C(C)CC(=O)N1CCCS1(=O)=O (stereo not drawn),-3.86%
20,Cc1ccc(CN2CCCC3(CCCC(=O)N3)C2)s1.O=C(O)C(F)(F)F (stereo not drawn),-10.23%
21,Cc1cnn(CCNCc2ccc(C#N)cc2F)c1,-2.376%
22,COc1cccc(N2CCN(C(=O)c3ccc(=O)n(C)c3)CC2)c1,-5.711%
23,O=C(CCc1nc(Cl)n[nH]1)N1C[C@@H](CN2CCCCCC2)[C@@H](CO)C1,5.284%
24,O=C(O)C(F)(F)F.O=S(=O)(c1cccs1)N1CCCn2cnc(CO)c2C1,-6.746%
25,CN(C)C(=O)CN(C)C(=O)c1cnc(Cc2ccc(F)cc2)s1,-0.8881%

row,SMILES,Percent Effect
1,COCCc1nc(CSc2ccncc2)n(C)n1,-10.21%
2,CC(C)C1CN(Cc2cnc(N(C)C)nc2)CCCN1CC1CC1 (stereo not drawn),-7.489%
3,O=C(O)C(F)(F)F.O=C1CC2(CNCCN(C(=O)Nc3ccccc3)C2)CN1 (stereo not drawn),-25.05%
4,CCN(C)S(=O)(=O)N1CCCC1CC(=O)c1cccs1 (stereo not drawn),13.08%
5,CC(C)(C)C(O)CN1CCN(CC(=O)NC(C2CC2)C2CC2)CC1 (stereo not drawn),12.33%
6,NC(=O)C1Cn2ccnc2C2(CCN(C(=O)NC3CCCC3)CC2)O1.O=C(O)C(F)(F)F (stereo not drawn),99.21%
7,COc1cc(-c2nc(N)n[nH]2)cc(OC)c1OC,107.9%
8,CCc1nnsc1C(=O)N1CCCN(Cc2cnn(C)c2)CC1,1.125%
9,Cc1ccc(-c2nnc(CN3CCc4cnc(C)nc4C3)o2)cc1,-1.089%
10,COc1ccccc1OCCN1CCC(N2CCNC2=O)CC1,-7.605%
11,NCC1CN(c2nc(-c3cccnc3)nc3c2CCNCC3)CCO1 (stereo not drawn),-59.49%
12,CC(C)CCN1CCc2[nH]nc(C(=O)N3CCCC3C)c2C1.O=C(O)C(F)(F)F (stereo not drawn),-10.1%
13,Cc1ccc(CN(C)C(=O)CN2CCCC(Cn3cncn3)C2)o1 (stereo not drawn),96.55%
14,Cc1c(F)cc(C(=O)O)cc1S(=O)(=O)Nc1ccc(F)c(C#N)c1,122.4%
15,O=C(NCc1ccco1)[C@H]1C[C@H]2OCC[C@H]2N(C(=O)c2ccco2)C1,-11.04%
16,COc1ccc(C2OC(COc3ccc(C)cc3)=NN2C(C)=O)cc1 (stereo not drawn),120.9%
17,Cc1csc(CNC(=O)NCC(O)c2ccc(F)cc2F)n1 (stereo not drawn),-0.3867%
18,CCc1cc(C)c(C(=O)N2CCCC(c3nnn[nH]3)C2)o1 (stereo not drawn),6.83%
19,CCCNC(=O)[C@@H]1CCCN1[C@@H](C(=O)NC)C1CC1.Cl,-3.59%
20,COc1ccc(S(=O)(=O)Cc2noc(CC(C)C)n2)cc1,-2.844%
21,Cc1noc([C@@H]2C[C@H]3OCC[C@H]3N(S(C)(=O)=O)C2)n1,0.371%
22,CC(C)N(C)CCCNC(=O)c1cnn(C(C)C)c1C(F)(F)F,7.835%
23,COCc1ncc(CN(CCN(C)C)Cc2ccc(C)s2)cn1,-7.942%
24,CN(C)CCNc1cc(-c2ncccc2O)c2cc[nH]c2n1,15.75%
25,CC(=O)N1CCC(c2cccc(Oc3ccccc3)n2)CC1,144.2%

row,SMILES,Percent Effect
1,O=S(=O)(c1cccc(Cl)c1)N1CCCC(Cn2cncn2)C1 (stereo not drawn),-2.672%
2,Cc1cc(CSCc2csc(CS(C)(=O)=O)n2)no1,97.95%
3,Cc1ccc(S(=O)(=O)NC[C@H]2OC[C@@H](NCc3ccccc3)[C@@H]2O)cc1,-16.71%
4,Cc1noc(C)c1CN(C)c1nccc(C(F)(F)F)n1,-2.519%
5,CC1CCCCN1C(=O)c1nc2c(n1C(C)C)CCN(C(=O)C1CC1)C2 (stereo not drawn),-21.18%
6,O=C(O)C(F)(F)F.O=C(c1ccco1)N1CCOCC2(C1)CN(c1cccnc1)C(=O)CO2 (stereo not drawn),102.4%
7,COc1ccc(C2C3=C(COC3=O)Nc3[nH]nc(C)c32)cc1OC (stereo not drawn),3.297%
8,Cn1ccc2c(-c3cc(N)nc(N4CCOCC4)n3)ccnc21,88.78%
9,COCC1CN(S(=O)(=O)c2cccs2)Cc2ncnn2C1 (stereo not drawn),-4.986%
10,CCc1c(C)nc(C)nc1N1C[C@@H](CN(CC)CCO)[C@@H](CO)C1,6.908%
11,CC(C)c1nccn1-c1cncc(C2CCCN(C3CCCCC3)C2)n1 (stereo not drawn),98.48%
12,OCc1ccc(N2CCN(c3ncccn3)CC2)c(F)c1,10.85%
13,CN(Cc1ccccc1)C1(C(=O)NC(CO)CO)Cc2ccccc2C1,2.959%
14,COc1ccc(C(=O)Nc2ccccc2-c2ccc(=O)n(C)n2)nn1,-4.369%
15,COCCN1C(=O)[C@H]2CC[C@@H]1CN(C(=O)Cc1c(F)cccc1Cl)C2,-1.329%
16,O=C(O)[C@H]1OCC(=O)N(Cc2cccc(F)c2)[C@@H]1c1ccc(Cl)cc1,104.6%
17,Cc1nc(-c2cnn(C)c2)nc2c1CN(C(=O)c1cccn1C)CC2,-11.99%
18,O=C(NCc1ccccc1CN1CCCC1)Nc1cccnc1,1.889%
19,Cc1ncncc1C(=O)N1CCCC(c2[nH]ncc2S(C)(=O)=O)C1 (stereo not drawn),130.2%
20,CCS(=O)(=O)NCC1Cn2nnc(-c3cccc(C)c3)c2CO1 (stereo not drawn),-10.41%
21,Cc1ncncc1-c1ccnc(N(C)C)n1,99.71%
22,COCCN1CCC(CNC(=O)C2(c3cccc(C)c3)CC2)CC1,2.355%
23,Fc1ccc(-c2nnc(CN3CCn4c(nnc4C4CC4)C3)o2)cc1,-8.144%
24,CN1[C@@H](C(=O)NCC2CC2)C[C@@H]2CN(Cc3ccsc3)C[C@@H]21.O=C(O)C(F)(F)F.O=C(O)C(F)(F)F,95.65%
25,FC(F)(F)Sc1ccc(NCc2nnc(C3CC3)o2)cc1,4.65%

row,SMILES,Percent Effect
1,CS(=O)(=O)c1cccc(S(=O)(=O)NC(=O)CC2CCCCC2)c1,-9.509%
2,O=C1CC2(CCN(c3nncs3)C2)CN1c1ccccc1 (stereo not drawn),7.339%
3,O=C(NCCCOC1CCOC1)NC(C1CC1)C1CC1 (stereo not drawn),-5.056%
4,Cn1ccnc1C(=O)N1CCC2(CCN2c2ncccn2)C1.O=C(O)C(F)(F)F (stereo not drawn),99.87%
5,Cc1cc(C(=O)N2CCC3(CC(=O)NC3=O)C2)c(-c2ccccc2)o1 (stereo not drawn),0.657%
6,CCOCC1CN(S(=O)(=O)c2cccc(C)c2)Cc2nccn2C1 (stereo not drawn),102.9%
7,CCC(C#N)NC(=O)CCCOc1cccc(C(C)=O)c1 (stereo not drawn),2.653%
8,Cc1ccsc1CN(C)c1nc2c(cnn2C(C)(C)C)c(=O)[nH]1,-15.84%
9,CN1CC(=O)N(c2cccc(F)c2)CC12CCN(Cc1ccccn1)C2 (stereo not drawn),2.437%
10,Cc1ccc(N2CCN(Cc3ccccc3)C3(CCNCC3)C2=O)cn1.O=C(O)C(F)(F)F,-1.603%
11,CC(C)NS(=O)(=O)c1cc(C(=O)O)cc(-c2ccccc2CO)c1,11.88%
12,CN1C(Cn2cccn2)C[C@@H]2CN(Cc3nccs3)CC[C@@H]21 (stereo partly drawn),108%
13,COc1ccc(CNC[C@@]2(COc3cccnc3)C[C@@H](O)[C@@H](O)C2)cc1.Cl,-5.616%
14,Cc1noc(-c2c[nH]nc2C2CCCN2C(=O)c2ccccc2)c1C (stereo not drawn),143.3%
15,CN(Cc1ccsc1)C(=O)C1CCC(=O)N(Cc2ccccn2)C1 (stereo not drawn),0.2635%
16,Cc1nn(CCO)cc1CN1CCC(N2CCC(O)CC2)CC1,-2.078%
17,CNC(=O)[C@@H](c1ccccc1F)N1CCC[C@H]1C(=O)NC1CCCC1.Cl,0.555%
18,O=C(OCc1ccccc1)c1cccc(NC(=O)C2COCCO2)c1 (stereo not drawn),-10.37%
19,CCN1CC2(CC1=O)CN(C(=O)NC)CCN(S(C)(=O)=O)C2 (stereo not drawn),1.458%
20,COc1cccc(N2CC3(CCN(c4cc(OC)ncn4)C3)CC2=O)c1 (stereo not drawn),-36.15%
21,COc1ccc(OC)c(CN(Cc2ccco2)Cc2[nH]cnc2C)c1.O=C(O)CC(O)(CC(=O)O)C(=O)O,125%
22,O=C(NCC1CC1)C1CCC2(CCN(C(=O)c3ccncc3)CC2)O1.O=C(O)C(F)(F)F (stereo not drawn),111.8%
23,Cn1c(=O)c2sccc2n(CC(=O)Nc2cccc(Cl)c2)c1=O,134.9%
